PubChem BioAssay (Tox21)
Inconclusive results are not listed. Active and inactive are the calls of the source. Unless noted, the call rests on the fitted dose curve.

Columns and labels:
[1] = Nuclear factor erythroid 2-related factor 2/antioxidant responsive element (Nrf2/ARE) small molecule agonists: qHTS cell viability counter screen in human keratinocytes (AID 1919968; active means well fitted curve in the direction sought with a large enough effect in the repeat runs; an effect the other way counts as inactive or inconclusive; further: nearly all actives have a fitted effect of over 55% in size)
How it was run: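 Cytotoxicity was multiplexed with the Nrf2/ARE luciferase assay in the same wells. Stably transfected HaCaT keratinocytes were treated with test compounds for 23 h at 37 C. Cell viability was then measured by CellTiter-Fluor fluorescence.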

[2] = Nuclear factor erythroid 2-related factor 2/antioxidant responsive element (Nrf2/ARE) small molecule agonists: luciferase reporter gene qHTS assay in human keratinocytes (AID 1919969); further: nearly all actives have a fitted effect of over 35% in size
[3] = molecular target: Gonadotropin-releasing hormone receptor (Homo sapiens) (UniProt P30968); assay: Human gonadotropin-releasing hormone receptor (GnRHR) small molecule agonists, calcium flux assay in GnRHR-HEK293 cells (AID 1920063); further: nearly all actives have a fitted effect of over 35% in size
Chain of Gonadotropin-releasing hormone receptor (Homo sapiens) (P30968 whole entry, looked up): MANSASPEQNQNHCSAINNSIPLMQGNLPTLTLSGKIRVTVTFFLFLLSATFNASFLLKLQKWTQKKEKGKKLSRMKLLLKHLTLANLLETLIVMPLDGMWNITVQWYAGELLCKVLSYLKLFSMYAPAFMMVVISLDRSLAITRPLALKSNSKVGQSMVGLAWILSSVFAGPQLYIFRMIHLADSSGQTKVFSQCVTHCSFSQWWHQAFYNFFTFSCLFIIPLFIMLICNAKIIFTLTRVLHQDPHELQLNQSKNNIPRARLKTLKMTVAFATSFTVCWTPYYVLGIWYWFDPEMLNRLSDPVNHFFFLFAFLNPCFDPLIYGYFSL
How it was run: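 Agonist activity was measured as intracellular calcium flux in HEK293 cells engineered to stably express human GnRHR. After dye loading for 1 hour at 37 C, compounds in DMSO were added and fluorescence was followed for 3 minutes.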

[4] = molecular target: KiSS-1 receptor (Homo sapiens) (UniProt Q969F8); assay: Human kisspeptin (KISS1R) small molecule agonists, calcium flux assay in KISS1R-HEK293 cells (AID 1920064; active means well fitted curve in the direction sought with a large enough effect in the repeat runs; an effect the other way counts as inactive or inconclusive)
Chain of KiSS-1 receptor (Homo sapiens) (Q969F8 whole entry, looked up): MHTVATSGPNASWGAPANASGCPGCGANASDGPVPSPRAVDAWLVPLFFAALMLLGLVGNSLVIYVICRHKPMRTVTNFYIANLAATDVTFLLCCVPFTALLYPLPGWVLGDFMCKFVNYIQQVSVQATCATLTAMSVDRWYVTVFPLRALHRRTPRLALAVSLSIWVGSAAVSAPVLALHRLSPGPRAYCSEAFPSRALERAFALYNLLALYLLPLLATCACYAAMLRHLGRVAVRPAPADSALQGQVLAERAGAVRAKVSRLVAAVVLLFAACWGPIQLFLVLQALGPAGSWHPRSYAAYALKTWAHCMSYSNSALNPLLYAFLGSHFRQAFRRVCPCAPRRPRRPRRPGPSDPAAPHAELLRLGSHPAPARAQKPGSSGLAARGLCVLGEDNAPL
How it was run: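 Agonist activity is monitored as intracellular calcium rise in engineered HEK293 cells carrying human KISS1R. Cells are dye-loaded for 1 h at 37 C before compound addition, and fluorescence is recorded for 3 min.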

[5] = G protein-coupled receptor (GPCR) small molecule agonists, calcium flux assay: HEK293 wild type cell line counter screen (AID 1920065)
How it was run: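 Seed cells, incubate 18 h (37 C, 5% CO2); add calcium dye, 1 h at 37 C; pin-transfer compounds, ATP control or DMSO; read fluorescence 480/540 nm each second for 3 min.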

[6] = p53 small molecule agonists, cell-based qHTS assay with human liver microsomes (AID 1963577)
How it was run: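 Fluorescence of the beta-lactamase reporter in p53RE-bla cells, detected with LiveBLAzer substrate (2 h, room temperature, dark), served as the read-out after 16 h compound exposure at 37 C with human liver microsomes and NADPH, each 0.5 mg/mL final.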

[7] = p53 small molecule agonists, cell-based qHTS assay with rat liver microsomes (AID 1963578)
How it was run: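 Cells carrying a p53 response element–beta-lactamase reporter were plated and rested 5 h, then dosed with compound in DMSO plus rat liver microsomes and NADPH, each at 0.5 mg/mL final. After 16 h at 37 C, LiveBLAzer substrate was added for 2 h.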

[8] = p53 small molecule agonists, cell-based qHTS assay: qHTS cell viability counter screen (AID 1963581); further: nearly all actives have a fitted effect of over 45% in size
How it was run: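 Viability was counter-screened in parallel with the p53 agonist reporter by measuring intracellular ATP luminescence in the same HCT-116 p53RE-bla wells after 16 h compound treatment at 37 C.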

[9] = p53 small molecule agonists, cell-based qHTS assay (AID 1963582; active means well fitted activation curve with a large enough effect in the signal ratio in the repeat runs, not every such curve was filed as active; the % refers to the signal ratio)
How it was run: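 Cells carrying a p53-responsive bla reporter are treated with test compounds for 16 h at 37 C; beta-lactamase activity is then detected with LiveBLAzer B/G FRET substrate after 2 h at room temperature.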

[10] = molecular target: 5-hydroxytryptamine receptor 2A (Homo sapiens) (UniProt P28223); assay: 5-hydroxytryptamine receptor 2A (HTR2A) small molecule antagonists, cell-based qHTS assay (AID 1963586); further: nearly all actives have a fitted effect of over 45% in size
Chain of 5-hydroxytryptamine receptor 2A (Homo sapiens) (P28223 whole entry, looked up): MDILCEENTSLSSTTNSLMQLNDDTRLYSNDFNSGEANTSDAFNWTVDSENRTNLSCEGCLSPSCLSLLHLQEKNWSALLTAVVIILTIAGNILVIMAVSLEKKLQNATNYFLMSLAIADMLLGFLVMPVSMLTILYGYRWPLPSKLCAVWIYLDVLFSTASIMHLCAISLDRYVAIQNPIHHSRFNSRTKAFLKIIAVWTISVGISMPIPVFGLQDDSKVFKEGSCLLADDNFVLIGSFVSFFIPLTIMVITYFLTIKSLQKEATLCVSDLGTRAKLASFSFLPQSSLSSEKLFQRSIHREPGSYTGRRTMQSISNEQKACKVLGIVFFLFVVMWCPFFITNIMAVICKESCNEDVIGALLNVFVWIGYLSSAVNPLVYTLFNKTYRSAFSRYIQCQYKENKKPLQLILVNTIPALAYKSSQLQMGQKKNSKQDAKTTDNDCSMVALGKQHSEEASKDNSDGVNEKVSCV
How it was run: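 CHO cells stably expressing human HTR2A were plated for 18 h at 37 C, then loaded with calcium dye for 1 h. Compounds were preincubated 5 min at room temperature before DOI (4 nM solution) was added. Kinetic fluorescence was read for 3 min.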

[11] = molecular target: 5-hydroxytryptamine receptor 2A (Homo sapiens) (UniProt P28223); assay: 5-hydroxytryptamine receptor 2A (HTR2A) small molecule agonists, cell-based qHTS assay (AID 1963587); further: nearly all actives have a fitted effect of over 30% in size
How it was run: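 HTR2A-CHO cells, plated 18 h at 37 C/5% CO2, dye-loaded 1 h at 37 C; compounds in DMSO added by pin tool (agonist mode). Intracellular calcium flux read as kinetic fluorescence on FDSS over 2 min at 1 s intervals.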

[12] = molecular target: Muscarinic acetylcholine receptor M1 (Homo sapiens) (UniProt P11229); assay: Cholinergic receptor muscarinic 1 (CHRM1) small molecule antagonists, cell-based qHTS assay (AID 1963588); further: nearly all actives have a fitted effect of over 40% in size
Chain of Muscarinic acetylcholine receptor M1 (Homo sapiens) (P11229 whole entry, looked up): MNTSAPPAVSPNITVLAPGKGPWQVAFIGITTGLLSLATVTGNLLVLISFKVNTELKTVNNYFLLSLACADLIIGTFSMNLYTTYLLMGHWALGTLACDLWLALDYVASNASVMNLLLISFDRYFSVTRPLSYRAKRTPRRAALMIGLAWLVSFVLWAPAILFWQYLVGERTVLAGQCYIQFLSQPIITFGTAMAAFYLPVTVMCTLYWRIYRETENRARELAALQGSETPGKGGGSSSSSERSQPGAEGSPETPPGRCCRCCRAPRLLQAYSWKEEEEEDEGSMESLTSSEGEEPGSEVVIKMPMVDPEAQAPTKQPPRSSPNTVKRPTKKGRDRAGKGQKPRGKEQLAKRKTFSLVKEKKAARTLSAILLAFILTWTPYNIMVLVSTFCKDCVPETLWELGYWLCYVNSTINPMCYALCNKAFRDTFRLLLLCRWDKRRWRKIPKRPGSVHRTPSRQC
How it was run: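 Compounds were tested at 15 concentrations in three independent runs. Dye-loaded CHRM1-CHO cells were exposed 5 min at room temperature before stimulation by acetylcholine added at 50nM. Intracellular calcium was read kinetically on FDSS for 3 min.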

[13] = molecular target: Muscarinic acetylcholine receptor M1 (Homo sapiens) (UniProt P11229); assay: Cholinergic receptor muscarinic 1 (CHRM1) small molecule agonists, cell-based qHTS assay (AID 1963589); further: nearly all actives have a fitted effect of over 35% in size
How it was run: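 Cells were plated and incubated 18 h at 37 C/5% CO2, loaded with calcium dye for 1 h at 37 C, then treated with compounds in DMSO. Fluorescence was recorded kinetically at 1 sec intervals.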

[14] = cAMP Responsive Elements (CRE) small molecule agonists, cell-based qHTS assay (AID 1963590)
How it was run: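 Cells carrying a CRE-driven beta-lactamase reporter (HEK 293T) are seeded, incubated overnight (18 h), and treated with test compounds for 3 h at 37 C; reporter activity is then detected with a FRET substrate after 2 h at room temperature.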

[15] = cAMP Responsive Elements (CRE) small molecule antagonists, cell-based qHTS assay (AID 1963591; active means well fitted inhibition curve with a large enough effect in the signal ratio in the repeat runs, not every such curve was filed as active; the % refers to the signal ratio)
How it was run: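 Cells (CRE-bla HEK 293T, DMEM with 10% dialyzed FBS and 25 mM HEPES) are seeded and incubated 18 h. Compounds are added with NKH477 agonist at 0.25 uM final for 3 h, then FRET substrate for 2 h.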

[16] = molecular target: Beta-2 adrenergic receptor (Homo sapiens) (UniProt P07550); assay: Adrenergic beta2 receptor (ADRB2) small molecule antagonists, cell-based qHTS assay (AID 1963592); further: series mostly up to about 92 µM; nearly all actives have a fitted effect of over 50% in size
Chain of Beta-2 adrenergic receptor (Homo sapiens) (P07550 whole entry, looked up): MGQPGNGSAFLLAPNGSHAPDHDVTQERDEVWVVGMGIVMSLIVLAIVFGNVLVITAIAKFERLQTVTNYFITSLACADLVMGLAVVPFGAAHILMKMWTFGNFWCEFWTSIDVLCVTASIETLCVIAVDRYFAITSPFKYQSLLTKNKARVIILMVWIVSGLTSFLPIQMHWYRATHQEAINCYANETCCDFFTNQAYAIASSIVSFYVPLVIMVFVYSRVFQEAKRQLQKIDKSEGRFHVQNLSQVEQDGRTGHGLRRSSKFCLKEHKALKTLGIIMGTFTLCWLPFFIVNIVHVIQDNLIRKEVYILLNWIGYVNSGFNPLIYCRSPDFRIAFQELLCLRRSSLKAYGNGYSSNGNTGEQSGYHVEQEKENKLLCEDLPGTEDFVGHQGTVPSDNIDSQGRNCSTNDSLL
How it was run: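 Assay format: CHO-ADRB2 cells, 18-20hr seeding at 37C/5% CO2, then compound plus 1nM isoproterenol agonist mix for 0.5hr RT. Homogeneous time-resolved fluorescence cAMP detection after 1hr, expressed as 665/615 nm ratio.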

[17] = molecular target: Beta-2 adrenergic receptor (Homo sapiens) (UniProt P07550); assay: Adrenergic beta2 receptor (ADRB2) small molecule agonists, cell-based qHTS assay (AID 1963593);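 further: CHO cells stably overexpressing human ADRB2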
How it was run: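 CHO cells stably over-expressing ADRB2 were plated overnight at 37C, then dosed with compounds plus a stimulation mix containing 100uM IBMX and 25uM Ro-20-1724 for 0.5hr at room temperature. cAMP was measured by HTRF competition, 1hr.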

[18] = molecular target: D(2) dopamine receptor (Homo sapiens) (UniProt P14416); assay: Dopamine D2 receptor (DRD2) small molecule agonists, cell-based qHTS assay (AID 1963594); further: nearly all actives have a fitted effect of over 35% in size
Chain of D(2) dopamine receptor (Homo sapiens) (P14416 whole entry, looked up): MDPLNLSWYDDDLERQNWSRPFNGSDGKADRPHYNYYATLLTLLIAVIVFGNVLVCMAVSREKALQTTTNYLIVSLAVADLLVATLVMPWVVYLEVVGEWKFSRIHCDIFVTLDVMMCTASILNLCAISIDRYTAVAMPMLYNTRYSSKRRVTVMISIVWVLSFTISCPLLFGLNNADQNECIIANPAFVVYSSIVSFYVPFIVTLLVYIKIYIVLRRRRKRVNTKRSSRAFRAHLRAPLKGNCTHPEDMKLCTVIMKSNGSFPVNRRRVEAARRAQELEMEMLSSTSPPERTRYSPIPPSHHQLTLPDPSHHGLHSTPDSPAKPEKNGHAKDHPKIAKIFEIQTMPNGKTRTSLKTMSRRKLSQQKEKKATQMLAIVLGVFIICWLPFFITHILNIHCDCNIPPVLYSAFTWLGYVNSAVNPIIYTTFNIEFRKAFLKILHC
How it was run: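 HEK293 cells stably expressing DRD2 were cultured 24 h at 37 C, then given Ro20-1724 (0.1 mM final) and compounds for 10 min at room temperature. NKH477 (200nM) was then added for 30 min. cAMP was read by HTRF.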

[19] = molecular target: D(2) dopamine receptor (Homo sapiens) (UniProt P14416); assay: Dopamine D2 receptor (DRD2) small molecule antagonists, cell-based qHTS assay (AID 1963595; active means well fitted inhibition curve with a large enough effect in the signal ratio in the repeat runs, with a control signal flat; the % refers to the signal ratio)
How it was run: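 DRD2-HEK293; 0.1 mM Ro20-1724; cpd 10 min RT; NKH477 200 nM + quinpirole 12 nM, 30 min RT; HTRF cAMP (cAMP-d2/anti-cAMP cryptate), 665/620 nm ratio after 1 h.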

[20] = p53 small molecule agonists, cell-based qHTS assay with human liver microsomes: qHTS cell viability counter screen (AID 1963579); further: nearly all actives have a fitted effect of over 45% in size
How it was run: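 Cytotoxicity counter screen: p53RE-bla, 4,000 cells/well; 5 h settle, 37 C/5% CO2; cpd + HLM 0.5 mg/mL + NADPH 0.5 mg/mL (final); 16 h, 37 C; CellTiter-Glo, 30 min RT, luminescence.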

Measured: Potency

CC(C)(c1cc(Br)c(OCC(Br)CBr)c(Br)c1)c1cc(Br)c(OCC(Br)CBr)c(Br)c1 (stereo unspecified)
not listed: [20]
inactive: all other assays above

Nc1cc(-c2ccncc2)c[nH]c1=O
not listed: [9] | [10] | [11] | [12] | [13]
inactive: all other assays above

C=C(C)C(=O)OCCC[Si](Cl)(Cl)Cl
not listed: [20]
inactive: all other assays above

O=C(O)CONC(=O)c1ccccc1
not listed: [20]
inactive: all other assays above

C=C(C)C(=O)OCCOCCOCCOC(=O)C(=C)C
not listed: [14] | [15] | [17]
inactive: all other assays above

CCC/C=C/CO
not listed: [11] | [15] | [18]
inactive: all other assays above

C[C@@H](O)[C@H]1C(=O)N2C(C(=O)O)=C([C@H]3CCCO3)S[C@H]12
not listed: [10] | [11] | [13] | [17]
inactive: all other assays above

CCc1ccc(Br)cc1
not listed: [20]
inactive: all other assays above
